Source: PubChem BioAssay AID1159580 (chemical genetic matrix, 2015)
“And” between values parts separate entries of the source, which are not always exact repeats. Equal entries are not always repeated. Out of some 5,500 compounds screened, about 2,000 (36%) were called active. Inconclusive results (about 18%) are left out. No stated cut-off is given here; in the data, active means normalized growth mostly below about 0.91 (no sharp cut-off); inconclusive means no clear call, values can overlap the other calls; inactive means mostly above about 0.92. The list shows a part of the results.

Test: chemical genetic growth profiling, strain panel (AID 1159580);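 further: tested at 20 µM; growth read once vehicle control cultures reached saturation at 30 °C; 1 = growth at the plate median or of vehicle wells; lower values mean less growth of the strain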
Details: S. cerevisiae deletion strains, growth OD
[1] = locus YAL013W, strain DEP1, active compounds read low
[2] = locus YBR229C, strain ROT2, active compounds read low
[3] = locus YCL061C, strain MRC1, active compounds read low
[4] = locus YDL101C, strain DUN1, active compounds read low
[5] = locus YEL061C, strain CIN8, active compounds read low
[6] = locus YGR078C, strain PAC10, active compounds read low
[7] = locus YHR030C, strain SLT2, active compounds read low
[8] = locus YJR043C, strain POL32, active compounds read low
[9] = locus YJR075W, strain HOC1, active compounds read low
[10] = locus YLR039C, strain RIC1, active compounds read low
[11] = locus YLR262C, strain YPT6, active compounds read low
[12] = locus YMR263W, strain SAP30, active compounds read low
[13] = locus YNL153C, strain GIM3, active compounds read low
[14] = locus YNL322C, strain KRE1, active compounds read low

Measured: normalized growth

Cc1ccc(OCc2nnc(SCC(=O)Nc3cccc4c3OCO4)n2-c2ccccc2)c2c1CCC2
inactive: [1] 1.01 | [2] 1.01 | [3] 1 | [4] 0.992 | locus YDR150W, strain NUM1, active compounds read low 0.982 | [5] 0.99 | [6] 1 | locus YGR229C, strain SMI1, active compounds read low 0.993 | [7] 1 | locus YHR087W, strain rtc3, active compounds read low 0.992 | [8] 1 | [9] 1.01 | locus YKL190W, strain CNB1, active compounds read low 0.973 | [10] 0.991 | locus YLR058C, strain SHM2 (second series), active compounds read low 1.01 | locus YLR085C, strain ARP6, active compounds read low 0.995 | [11] 0.985 | locus YML094W, strain GIM5, active compounds read low 0.98 | locus YMR219W, strain ESC1, active compounds read low 0.999 | [12] 1.01 | locus YNL128W, strain TEP1, active compounds read low 0.984 | [13] 1 | locus YNL298W, strain CLA4 (second series), active compounds read low 0.988 | [14] 0.992 | locus YNR030W, strain Alg12, active compounds read low 0.995 | locus YPL055C, strain LGE1, active compounds read low 0.991 | locus YPL241C, strain CIN2, active compounds read low 0.999 | locus YPR135W, strain CTF4, active compounds read low 1.02

C[C@H](CCC(=O)O)[C@H]1CCC2C3C(CC[C@@]21C)[C@@]1(C)CC[C@@H](O)C[C@H]1C[C@H]3O (some centres undefined)
inactive: [1] 1.02 | locus YAL021C, strain ccr4, active compounds read low 1.01 | locus YAL026C, strain drs2, active compounds read low 0.987 | locus YAL030W, strain snc1, active compounds read low 1.02 | locus YBL061C, strain skt5, active compounds read low 1.02 | locus YBR009C, strain hhf1, active compounds read low 0.973 | locus YBR021W, strain FUR4, active compounds read low 1.02 | locus YBR023C, strain chs3, active compounds read low 1.01 | locus YBR171W, strain sec66, active compounds read low 1 | [2] 1.02 | locus YBR231C, strain swc5, active compounds read low 1.03 | locus YBR279W, strain paf1, active compounds read low 1.01 | locus YCL011C, strain gbp2, active compounds read low 1 | locus YCL016C, strain dcc1, active compounds read low 0.982 | locus YCL029C, strain bik1, active compounds read low 1.05 | [3] 0.998 | locus YCL069W, strain vba3, active compounds read low 1.02 | locus YCR088W, strain abp1, active compounds read low 1.02 | locus YDL005C, strain med2, active compounds read low 1.01 | locus YDL035C, strain GPR1, active compounds read low 0.985 | locus YDL040C, strain nat1, active compounds read low 1.01 | locus YDL074C, strain BRE1, active compounds read low 1.09 | [4] 1.02 | locus YDL134C, strain PPH21, active compounds read low 1 | locus YDL185W, strain tfp1, active compounds read low 1.07 | locus YDL192W, strain arf1, active compounds read low 1.05 | locus YDR001C, strain nth1, active compounds read low 1.02 | locus YDR069C, strain doa4, active compounds read low 1.01 | locus YDR101C, strain arx1, active compounds read low 1.04 | locus YDR159W, strain sac3, active compounds read low 1.02 | locus YDR162C, strain NBP2, active compounds read low 1.02 | locus YDR195W, strain ref2 1.13 | locus YDR297W, strain sur2, active compounds read low 1.02 | locus YDR318W, strain mcm21, active compounds read low 1.03 | locus YDR334W, strain swr1, active compounds read low 1.04 | locus YDR335W, strain msn5, active compounds read low 1.02 | locus YDR388W, active compounds read low 1.04 | locus YDR392W, strain spt3, active compounds read low 0.923 | locus YDR502C, strain sam2, active compounds read low 1.04 | locus YEL003W, strain gim4, active compounds read low 0.998 | locus YEL037C, strain rad23, active compounds read low 1.02 | locus YEL061C, strain CIN8 (second series), active compounds read low 1.02 | [5] 1.02 | locus YER015W, strain faa2, active compounds read low 1.05 | locus YER016W, strain bim1, active compounds read low 1.01 | locus YER110C, active compounds read low 1.05 | locus YER111C, strain swi4, active compounds read low 1.02 | locus YER155C, strain BEM2 (second series), active compounds read low 1.05 | locus YER155C, strain BEM2, active compounds read low 1.04 | locus YER167W, strain BCK2, active compounds read low 1.03 | locus YFR010W, strain ubp6, active compounds read low 1.03 | locus YGL078C, strain dbp3, active compounds read low 0.953 | locus YGL086W, strain mad1, active compounds read low 1.03 | locus YGL167C, strain pmr1, active compounds read low 1.02 | locus YGL173C, strain kem1, active compounds read low 0.969 | locus YGL227W, strain vid30, active compounds read low 1.02 | locus YGL240W, strain doc1, active compounds read low 1.02 | locus YGL248W, strain PDE1, active compounds read low 1.01 | locus YGL253W, strain hxk2, active compounds read low 1.01 | [6] 1.03 | locus YGR135W, strain pre9, active compounds read low 1.02 | locus YGR252W, strain gcn5, active compounds read low 0.929 | locus YHR013C, strain ard1, active compounds read low 1.06 | locus YHR027C, strain rpn1, active compounds read low 1.01 | [7] 1.05 and 0.889 | locus YHR079C, strain IRE1 (second series), active compounds read low 1.05 | locus YHR079C, strain IRE1, active compounds read low 0.87 | locus YHR094C, strain hxt1, active compounds read low 1.05 | locus YHR129C, strain ARP1, active compounds read low 1.03 | locus YHR142W, strain chs7, active compounds read low 0.993 | locus YHR200W, strain rpn10, active compounds read low 1.06 | locus YIL066C, strain RNR3, active compounds read low 1.03 | locus YIL073C, strain SPO22, active compounds read low 1.12 | locus YIL125W, strain kgd1, active compounds read low 1.05 | locus YIR030C, strain dcg1, active compounds read low 1.05 | locus YJL092W, strain hpr5, active compounds read low 1.03 | locus YJL095W, strain BCK1 (second series), active compounds read low 1.02 | locus YJL095W, strain BCK1, active compounds read low 1.04 and 0.89 | locus YJL115W, strain asf1, active compounds read low 1.03 | locus YJL129C, strain trk1, active compounds read low 1.03 | locus YJL134W, strain LCB3, active compounds read low 1.03 | locus YJL154C, strain vps35, active compounds read low 1.03 | locus YJL164C, strain tpk1, active compounds read low 0.992 | locus YJL166W, strain qcr8, active compounds read low 0.979 | locus YJL168C, strain set2, active compounds read low 1.05 | locus YJL187C, strain SWE1 (second series), active compounds read low 1 | locus YJL187C, strain SWE1, active compounds read low 1.02 | [8] 0.999 | locus YJR066W, strain TOR1, active compounds read low 0.862 | [9] 1.04 | locus YKL009W, strain mrt4, active compounds read low 0.9 | locus YKL068W, active compounds read low 1.03 | locus YKL085W, strain MDH1 (second series), active compounds read low 1.03 | locus YKL085W, strain MDH1, active compounds read low 1.03 | locus YKL160W, strain elf1, active compounds read low 0.974 | locus YKR001C, strain vps1, active compounds read low 1.09 | locus YKR026C, strain gcn3, active compounds read low 1.03 | locus YKR091W, strain srl3, active compounds read low 1.01 | locus YLL001W, strain dnm1, active compounds read low 0.991 | locus YLL026W, active compounds read low 1.02 | locus YLL041C, strain sdh2, active compounds read low 1.03 | locus YLR027C, strain aat2, active compounds read low 1.01 | [10] 1.02 | locus YLR058C, strain SHM2, active compounds read low 1.01 | locus YLR102C, strain apc9, active compounds read low 1.05 | locus YLR113W, strain HOG1, active compounds read low 0.923 | locus YLR221C, strain rsa3, active compounds read low 0.954 | locus YLR258W, strain gsy2, active compounds read low 0.996 | [11] 0.99 | locus YLR268W, strain sec22, active compounds read low 1.03 | locus YLR320W, strain mms22, active compounds read low 0.955 | locus YLR330W, strain CHS5, active compounds read low 1.04 | locus YLR342W, strain FKS1 (second series), active compounds read low 1.04 | locus YLR342W, strain FKS1, active compounds read low 1 | locus YLR357W, strain rsc2, active compounds read low 1.09 | locus YLR370C, strain arc18, active compounds read low 0.993 | locus YLR371W, strain rom2, active compounds read low 1.07 | locus YLR384C, strain iki3, active compounds read low 1.01 | locus YLR418C, strain cdc73, active compounds read low 1.03 | locus YML016C, strain PPZ1, active compounds read low 1.02 | locus YML032C, strain rad52, active compounds read low 1.02 | locus YML120C, strain ndi1, active compounds read low 0.962 | locus YML124C, strain tub3, active compounds read low 1.05 | locus YMR058W, strain fet3, active compounds read low 1.01 | locus YMR078C, strain ctf18, active compounds read low 1.08 | locus YMR125W, strain sto1, active compounds read low 1.04 | locus YMR129W, active compounds read low 1.01 | locus YMR205C, strain PFK2, active compounds read low 0.989 | locus YMR223W, strain ubp8, active compounds read low 1.01 | locus YMR231W, strain pep5, active compounds read low 0.993 | [12] 1.02 | locus YMR307W, strain GAS1, active compounds read low 1.1 | locus YNL067W, strain RPL9B, active compounds read low 0.999 | locus YNL071W, strain lat1, active compounds read low 1.01 | [13] 1 | locus YNL183C, strain NPR1, active compounds read low 0.854 | locus YNL209W, strain ssb2, active compounds read low 1.02 | locus YNL233W, strain BNI4, active compounds read low 1.05 | locus YNL248C, strain rpa49, active compounds read low 1.01 | locus YNL250W, strain rad50, active compounds read low 1.03 | locus YNL271C, strain bni1, active compounds read low 1.01 | locus YNL298W, strain CLA4, active compounds read low 0.977 | locus YNL307C, strain MCK1, active compounds read low 1.04 | locus YNL322C, strain KRE1 (second series), active compounds read low 1.02 | [14] 1.03 | locus YNR049C, strain mso1, active compounds read low 1.01 | locus YNR052C, strain pop2, active compounds read low 0.994 | locus YOL012C, strain htz1 1.83 | locus YOR001W, strain rrp6, active compounds read low 0.979 | locus YOR061W, strain CKA2, active compounds read low 1.06 | locus YOR069W, strain VPS5, active compounds read low 1.03 | locus YOR070C, strain gyp1, active compounds read low 1.01 | locus YOR080W, strain dia2, active compounds read low 1.02 | locus YOR083W, strain WHI5, active compounds read low 0.971 | locus YOR106W, strain vam3, active compounds read low 0.928 | locus YOR136W, strain idh2, active compounds read low 1.06 | locus YOR144C, strain elg1, active compounds read low 1.04 | locus YOR184W, strain ser1, active compounds read low 1.01 | locus YOR265W, strain rbl2, active compounds read low 1.01 | locus YOR270C, strain vph1, active compounds read low 0.964 | locus YOR290C, strain snf2, active compounds read low 0.979 | locus YOR316C, strain cot1, active compounds read low 1.05 | locus YPL051W, strain arl3, active compounds read low 0.978 | locus YPL078C, strain atp4, active compounds read low 0.982 | locus YPL106C, strain sse1, active compounds read low 1.08 | locus YPL240C, strain hsp82, active compounds read low 1.01 | locus YPL256C, strain CLN2, active compounds read low 0.952 | locus YPR119W, strain clb2, active compounds read low 1.03 | locus YPR141C, strain kar3, active compounds read low 1.06 | locus YPR163C, strain tif3, active compounds read low 1.06 | locus YPR167C, strain met16, active compounds read low 1.05 | strain wtn01, active compounds read low 1.06
active: locus YDR137W, strain rgp1, active compounds read low 0.786 | locus YLR262C, strain YPT6 (second series), active compounds read low 0.799 | locus YOL147C, strain pex11, active compounds read low 1.07 [resistant] | locus YOR231W, strain MKK1, active compounds read low 0.849
